nsP2pro inh: Primary qHTS for inhibitors of NSP2Pro chikungunya virus (CHIKV); Potency, µM (titrated, usually from 24.9 µM), inactives show at the top dose activity change, negative = inhibition, actives largely listed as inhibitors; 31,000 compounds, 1.1% hits; FRET peptide cleavage, nsP2pro, fluorescence 1 h; calls by dose curve; also: nearly all actives have a fitted effect of over 60% in size
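Enzyme 150 nM, substrate 2.5 uM (both final); Tris-HCl 10 mM pH 8.0 + 0.01% Tween 20; cpd up to 25 uM, 7 pts; 15 min preinc., 1 h RT; fluorescence ex 525/em 598.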
* marks the source's active call; other numbers are inactive results; [ ] = dose if it differs, or a comment. Only a selection was taken, and hits are over-represented in it overall. % is scaled to controls: 0 for no effect and ±100 for the full control effect; potency is read from the fitted curve at half-maximal effect.

CC(C)c1nn2c(=O)cc(COC(=O)c3ccc4c(c3)OCO4)nc2s1 was read as nsP2pro inh -29%.
CC1=C(C(=O)O)/C(=C\CO[C@@H]2O[C@H](CO)[C@@H](O)[C@H](O)[C@H]2O)C(OC(=O)/C=C\c2ccc(O)cc2)C1 (stereo partly drawn) was read as nsP2pro inh 0.024µM*.
Screening NCc1ccccc1CC(=O)N[C@@H]1C(=O)N2C(C(=O)O)=C(CSc3nnnn3CC(=O)O)CS[C@H]12 returned nsP2pro inh 12µM*.
COc1ccc(NC(=O)N[C@@H]2C=C[C@@H](c3c(C)nn(CCC#N)c3C)C2)cc1 was read as nsP2pro inh 13µM*.
`CC(CCC1C(C(=O)O)=CC(=O)CC1(C)C)O[C@@H]1O[C@H](CO)[C@@H](O)[C@H](O)[C@H]1O` (stereo partly drawn) gave nsP2pro inh 78%.
`Cn1nnnc1SCCNCc1ccccc1OCc1ccccc1F` gave nsP2pro inh -23%.
CC(C)c1ccccc1-c1ncc(F)c(NCc2ccc(-n3ccnn3)cc2)n1 was read as nsP2pro inh inactive.
C/C=C/c1cc(OC)c2c(c1)[C@@H](C)[C@@H](c1ccc(O)c(OC)c1)O2 was read as nsP2pro inh 11%.
`CC(=O)c1cccc(NC(=O)c2c(C)nn(-c3ccc(F)cc3)c2-n2cccc2)c1` gave nsP2pro inh 10µM*.
CCNC(=O)C1CCC(C(=O)Nc2ccc([S+](=O)([O-])Nc3nccs3)cc2)CC1 (stereo not drawn) was read as nsP2pro inh -2%.
`CCOCCCNC(=O)C(c1ccc(OC)cc1)N(Cc1cccs1)C(=O)CNC(C)=O` (stereo not drawn) gave nsP2pro inh -10%.
Screening CN1C(C(=O)Nc2ccc(OC(F)(F)F)cc2)=CC(c2cccs2)=NS1(=O)=O returned nsP2pro inh -15%.
`CC[N+]1(C)C2CC(OC(=O)[C@H](CO)c3ccccc3)CC1[C@@H]1O[C@H]21` (stereo partly drawn) gave nsP2pro inh 7%.
Screening CCOc1ccc(NC(=O)NCC2CCCN2c2ccc(OC)cc2)cc1 (stereo not drawn) returned nsP2pro inh -2%.
For COc1cc(N2CCC(O)CC2)ccc1Nc1nc(Nc2ccccc2S(=O)(=O)C(C)C)c2[nH]cnc2n1 the results were nsP2pro inh 0%.
For FC(F)(F)c1ccccc1-c1nc(NCc2cccc(Cl)c2)c2ccccc2n1 the results were nsP2pro inh -1%.
CN(C)c1ccc2nc(NC(=S)N3CCN(c4cccc(C(F)(F)F)c4)CC3)sc2c1 was read as nsP2pro inh inactive.
CC(C)(C)CC(=O)N1C[C@@H](CO)[C@@H]2Oc3ccc(Cl)cc3[C@@H]21 was read as nsP2pro inh -11%.
Screening CC(C)c1ccccc1-c1ncc(F)c(NCc2ccc(-c3cccnc3)cc2)n1 returned nsP2pro inh 2%.
Screening COC(=O)[C@@H](N)CS returned nsP2pro inh 11µM*.
Screening CC(C)C[C@@H](NC(=O)[C@@H](Cc1ccccc1)NC(=O)[C@H](N)Cc1ccccc1)C(=O)N[C@H](CCCCN)C(=O)N1CCC(N)(C(=O)O)CC1 returned nsP2pro inh 10%.
`O=C(Cn1nc(-c2ccc(OC(F)(F)F)cc2)ccc1=O)NCCc1ccccc1` gave nsP2pro inh 5%.
`CS(=O)(=O)c1ccc(C(=O)OCC(=O)N2CCN(Cc3ccccc3)CC2)cc1[N+](=O)[O-]` gave nsP2pro inh -24%.
Screening Cc1cccc(N2CCN(C(=O)c3ccc(NC(=O)c4nsc5ccccc45)cc3)CC2C)c1 (stereo not drawn) returned nsP2pro inh 3%.
For CC(C)(O)c1ccc2c(c1)C(=O)C[C@H]1[C@](C)(C(=O)O)CCC[C@]21C the results were nsP2pro inh -2%.
`COc1ccc(CN(C(=O)COc2ccccc2OC)C2CCS(=O)(=O)C2)cc1` (stereo not drawn) gave nsP2pro inh -19%.
Cc1cc(C)nc(NC(=S)N2CCN(c3ccncc3)CC2)c1 was read as nsP2pro inh -3%.
For COC(=O)c1ccccc1NC(=O)CSc1nc2sc3c(c2c(=O)[nH]1)CCCC3 the results were nsP2pro inh 10µM*.
`COc1cc(O)c(C(CC(=O)N2CCCCCC2)c2ccc3c(c2)OCO3)c(OC)c1` (stereo not drawn) gave nsP2pro inh -3%[39.2 µM].
Screening Fc1ccc(-c2ccc(CNCCSc3nnnn3-c3ccccc3)o2)cc1 returned nsP2pro inh 13µM*.
For C=C(C)C(=O)OC1[C@@H]2C(=C)C(=O)O[C@@H]2C[C@@H](C)[C@@H]2C=CC(=O)[C@@]12C (stereo partly drawn) the results were nsP2pro inh -7%.
`O=c1[nH]c(-c2ccc(F)cc2)nc2c1CCN(S(=O)(=O)c1cccs1)C2` gave nsP2pro inh 1%.
CC1(C)CC[C@]2(C(=O)O[C@@H]3O[C@H](CO[C@@H]4O[C@H](CO)[C@@H](O)[C@H](O)[C@H]4O[C@@H]4O[C@H](CO)[C@@H](O)[C@H](O)[C@H]4O)[C@@H](O)[C@H](O[C@@H]4O[C@H](CO)[C@@H](O)[C@H](O)[C@H]4O)[C@H]3O)CC[C@]3(C)C(=CCC4[C@@]5(C)CC[C@@H](O)[C@@](C)(C(=O)O[C@@H]6O[C@H](CO)[C@@H](O)[C@H](O)[C@H]6O)C5CC[C@]43C)[C@@H]2C1 (stereo partly drawn) was read as nsP2pro inh -10%[5.1 µM].
CC(C)(C)OC(=O)N1CCN(c2cccc(NCc3ccc(-c4ccc(C#N)cc4)o3)c2)CC1 was read as nsP2pro inh -25%.
C=C1C(=O)O[C@H]2[C@H]1[C@@H](OC(=O)/C(C)=C\C)C[C@]1(C)O[C@@H]1[C@H]1O[C@H]1C(=C)[C@H]2O was read as nsP2pro inh -4%.
Screening COC1(c2ccccc2)CCN(C(=O)C2CCCN(C(=O)N(C)C)C2)CC1 (stereo not drawn) returned nsP2pro inh -5%.
Cc1cnc(C(=O)N2CC(Cn3c(C)cnc3-c3ccncc3)C2)cn1 was read as nsP2pro inh 7%.
CCOc1cccc(CNc2ccc(O)cc2)c1OCc1ccccc1Cl was read as nsP2pro inh 11µM*.
CC1COC2=C1C(=O)C(=O)c1c2ccc2c1CCCC2(C)C (stereo not drawn) was read as nsP2pro inh 11µM*.
For CC1=C(CO)C(=O)O[C@@H]([C@@H](C)[C@H]2CC[C@H]3[C@@H]4C[C@H]5O[C@]56[C@@H](O)C=CC(=O)[C@]6(C)[C@H]4CC[C@]23C)C1 the results were nsP2pro inh -10%[10 µM].
For NC(=O)C[C@H](N)C(=O)Nc1ccc(Cl)cc1C(=O)c1ccc[nH]1 the results were nsP2pro inh -3%.
O=C(NCc1ccncc1)c1nc2c(o1)CCN(CCCc1ccccc1)CC2 was read as nsP2pro inh 14µM*.
Screening Cc1cc(C)nc(NC(=S)N2CCN(c3ccc(Cl)cc3S(C)(=O)=O)CC2)c1 returned nsP2pro inh inactive.
For CCCS(=O)(=O)NC[C@H]1C[C@@H]2CCN1C[C@@H]2c1cc(C(CC)CC)nc(-c2ccncc2)n1 the results were nsP2pro inh -12%.
`CC(=O)C1CCC2C3CC=C4CC(O)CCC4(C)C3CCC12C` (stereo not drawn) gave nsP2pro inh -25%.
For S=C(Nc1cc(Cl)ccn1)N1CCN(c2ccc(Cl)cc2Cl)CC1 the results were nsP2pro inh 0%.
For C=C1C(OC2OC(CO)C(O)C(O)C2O)CC2C(C)(C)C(O)CCC2(C)C1CC/C(C)=C\COC(=O)CC(=O)O (stereo not drawn) the results were nsP2pro inh 19%[10 µM].
Screening CC(=O)OC[C@]12C[C@H](OC(=O)CC(C)C)C(C)=C[C@H]1O[C@@H]1[C@H](O)[C@@H](O)[C@@]2(C)[C@]12CO2 returned nsP2pro inh -7%[10 µM].
Screening COC(=O)c1ccc(COCC2=CC(C)(C)Oc3ccc(OC)cc32)cc1 returned nsP2pro inh inactive.

Bioassay records from PubChem BioAssay.
